PubChem BioAssay (NCI)
Compounds without any hit were thinned out: in the full panel of roughly 83,000, 20% have a hit.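 In brief: 96-well plates, 48 h treatment, single concentration, percent growth endpoint.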 Activity calls are given as the source filed them. The calls were made as follows: active = growth percent below 10; inactive = the rest.

These compounds were tested on SK-OV-3 ovarian (assay: NCI-60 one-dose screen, 48 h (100 = growth as untreated, 0 = no growth, -100 = all killed)). Conditions: 10 µM unless noted.

Compound	growth
CN(C)c1ccc(C2Nc3ccccc3-n3cccc32)cc1 (stereo unspecified)	104% (inactive)
Nc1nc2c(c3ncccc13)C(c1cccc(Br)c1)Cc1ncccc1-2 (stereo unspecified)	16.5% (inactive)
O=[N+]([O-])c1cccc(-c2nc3sccn3c2-c2ccnc(NCCCNS(=O)(=O)c3ccc(F)cc3)n2)c1	37.1% (inactive)
COc1ccc(-n2c(C)nc3c(c(C)nn3-c3ccccc3)c2=O)cc1	45.1% (inactive)
COc1ccc(-n2cc(-c3ccccc3)c3c(SCC(=O)N/N=C/c4ccc([N+](=O)[O-])cc4)ncnc32)cc1	109% (inactive)
Nc1c(C(=O)Nc2ccccc2)sc2nc3c(cc12)CN(CCc1ccccc1)CC3	89.8% (inactive)
CCOC(=O)c1c2ncccc2n2c(=O)n(-c3ccc(Cl)cc3)nnc12	92.2% (inactive)
CCN(CC)CCCC(C)Nc1ccnc2c(OC)cccc12 (stereo unspecified)	117% (inactive)
OC(c1cccc(C(F)(F)F)c1)c1cnccc1NC1CCCCCC1 (stereo unspecified)	71.4% (inactive)
NC(=S)N/N=C/c1cc(-c2cccc(N)c2)ccn1	27.5% (inactive)
COc1ccc(CCN2CCCn3c2nc2ccccc2c3=O)cc1	53.7% (inactive)
O=C(/C=C\c1cccc([N+](=O)[O-])c1)c1ccccc1	115% (inactive)
CCOC(=O)C(Cc1cc(I)c(O)c(I)c1)NC(=O)c1ccccc1 (stereo unspecified)	94.1% (inactive)
COc1cc(C#N)cc(OC)c1OCCN(CCOc1c(OC)cc(C#N)cc1OC)S(=O)(=O)c1ccc(C)cc1	119% (inactive)
CN1CCN(Cc2ccc(NC(=O)c3cncc(C#Cc4cncc5nccnc45)c3)cc2C(F)(F)F)CC1	74.7% (inactive)
Nc1nc(-c2ccc(F)cc2)cc(-c2cnn(-c3ccccc3)n2)n1	102% (inactive)
CC(=O)C1=C(O)C=C2Oc3c(C(=O)/C=C/c4ccccc4)c(O)c(C)c(O)c3[C@]2(C)C1=O	40.9% (inactive)
COc1ccc(C/C(C)=C(\c2ccc(OCCN3CCCCCC3)cc2)c2ccc(OC(=O)C3CCCCC3)cc2)cc1	77.8% (inactive)
O=[N+]([O-])c1cccc(-c2nc3sccn3c2-c2ccnc(NCCCNS(=O)(=O)c3ccc(Br)cc3)n2)c1	92.5% (inactive)
CCOC(=O)/C=C/C(=O)[C@H](CC(C)C)NC(=O)[C@H](Cc1ccccc1)NC(=O)OCc1ccccc1	102% (inactive)

Compound	growth
Cc1cc2cc3cc(C)c(N(C)C)cc3nc2cc1N(C)C	17.7% (inactive)
C=C1CCC2C3(C)COC(C)(C)OC3CCC2(C)C1C/C=C1/C(=O)OCC1OC(C)=O (stereo unspecified)	97.4% (inactive)
C=C1CC2(OC1=O)C(=O)N(CCCCCCCCCCCCN1C(=O)C3(CC(=C)C(=O)O3)c3ccccc31)c1ccccc12 (stereo unspecified)	105% (inactive)
O=C1c2cccnc2C(=O)c2c1c(C(=O)OCCN1CCCCC1)c1ccccn21	-36.8% (active)
COc1ccccc1N1CCN(CCn2c(=O)c3c(c4ccccc4n3C)n(C)c2=O)CC1	93.6% (inactive)
C/C(=C(/c1ccc(O)cc1)c1ccc(OCCN(C)C)cc1)c1ccccc1	90.2% (inactive)
CCOC(=O)c1c2c(n3ccc(NC(=O)CCN4CCOCC4)cc13)C(=O)c1ncccc1C2=O	36.6% (inactive)
Cc1cc(=O)oc2cc(Oc3nc(-c4cccs4)cn4c(-c5cccs5)cnc34)ccc12	90.6% (inactive)
CC(C)[C@@H]1CC[C@]2(C(=O)NCCCCN=C(N)N)CC[C@]3(C)[C@H](CC[C@@H]4[C@@]5(C)CCC(=O)C(C)(C)[C@@H]5CC[C@]43C)[C@@H]12	91.7% (inactive)
Oc1cc(O)c2c(=S)cc(-c3ccc(Cl)cc3)oc2c1	61.8% (inactive)
COc1ccc(-c2cn3c(-c4ccc(OC)cc4)cnc3c(Oc3ccc4c(C)cc(=O)oc4c3)n2)cc1	90.6% (inactive)
CN1CCN(Cc2ccc(NC(=O)c3[nH]ncc3Nc3ccnc4ccsc34)cc2)CC1	34.7% (inactive)
Nc1nc2ccc(-c3nc4ccc5[nH]ncc5c4c4c3CCC4)cc2s1	-21.7% (active)
Oc1ccc2c(=S)cc(-c3ccc(Br)cc3)oc2c1O	62.3% (inactive)
Clc1cccc(Nc2nc(Nc3cnc4ccccc4c3)c3[nH]cnc3n2)c1	71.2% (inactive)
COc1ccc(-c2cc(NC(=O)Nc3ccc(O)cc3)no2)cc1	111% (inactive)
CC(=O)CC(C)(C)c1ccc(Cl)cc1	107% (inactive)
O=C1C2CC=CCC2C(=O)N1CNc1ccc(Cl)cc1 (stereo unspecified)	101% (inactive)
CN1CCN(Cc2ccc(NC(=O)c3[nH]ncc3Nc3ncnc4c3CCC4)cc2)CC1	24.5% (inactive)

The compounds below were run on IGROV1 ovarian in the same assay as above. Conditions: 10 µM unless noted.

Compound	growth
CN(C)c1ccc(C2Nc3ccccc3-n3cccc32)cc1 (stereo unspecified)	55% (inactive)
Nc1nc2c(c3ncccc13)C(c1cccc(Br)c1)Cc1ncccc1-2 (stereo unspecified)	42% (inactive)
O=[N+]([O-])c1cccc(-c2nc3sccn3c2-c2ccnc(NCCCNS(=O)(=O)c3ccc(F)cc3)n2)c1	5.03% (active)
COc1ccc(-n2c(C)nc3c(c(C)nn3-c3ccccc3)c2=O)cc1	20.3% (inactive)
COc1ccc(-n2cc(-c3ccccc3)c3c(SCC(=O)N/N=C/c4ccc([N+](=O)[O-])cc4)ncnc32)cc1	108% (inactive)
Nc1c(C(=O)Nc2ccccc2)sc2nc3c(cc12)CN(CCc1ccccc1)CC3	96.5% (inactive)
CCOC(=O)c1c2ncccc2n2c(=O)n(-c3ccc(Cl)cc3)nnc12	85.6% (inactive)
CCN(CC)CCCC(C)Nc1ccnc2c(OC)cccc12 (stereo unspecified)	109% (inactive)
OC(c1cccc(C(F)(F)F)c1)c1cnccc1NC1CCCCCC1 (stereo unspecified)	44.2% (inactive)
NC(=S)N/N=C/c1cc(-c2cccc(N)c2)ccn1	16% (inactive)
COc1ccc(CCN2CCCn3c2nc2ccccc2c3=O)cc1	40.3% (inactive)
O=C(/C=C\c1cccc([N+](=O)[O-])c1)c1ccccc1	-53% (active)
CCOC(=O)C(Cc1cc(I)c(O)c(I)c1)NC(=O)c1ccccc1 (stereo unspecified)	99% (inactive)
COc1cc(C#N)cc(OC)c1OCCN(CCOc1c(OC)cc(C#N)cc1OC)S(=O)(=O)c1ccc(C)cc1	77.3% (inactive)
Nc1nc(-c2ccc(F)cc2)cc(-c2cnn(-c3ccccc3)n2)n1	83.8% (inactive)
CC(=O)C1=C(O)C=C2Oc3c(C(=O)/C=C/c4ccccc4)c(O)c(C)c(O)c3[C@]2(C)C1=O	37.1% (inactive)
COc1ccc(C/C(C)=C(\c2ccc(OCCN3CCCCCC3)cc2)c2ccc(OC(=O)C3CCCCC3)cc2)cc1	52.3% (inactive)
CCOC(=O)/C=C/C(=O)[C@H](CC(C)C)NC(=O)[C@H](Cc1ccccc1)NC(=O)OCc1ccccc1	75.6% (inactive)
Cc1cc2cc3cc(C)c(N(C)C)cc3nc2cc1N(C)C	-13.8% (active)

Compound	growth
C=C1CCC2C3(C)COC(C)(C)OC3CCC2(C)C1C/C=C1/C(=O)OCC1OC(C)=O (stereo unspecified)	69.6% (inactive)
C=C1CC2(OC1=O)C(=O)N(CCCCCCCCCCCCN1C(=O)C3(CC(=C)C(=O)O3)c3ccccc31)c1ccccc12 (stereo unspecified)	64.8% (inactive)
O=C1c2cccnc2C(=O)c2c1c(C(=O)OCCN1CCCCC1)c1ccccn21	-16.7% (active)
COc1ccccc1N1CCN(CCn2c(=O)c3c(c4ccccc4n3C)n(C)c2=O)CC1	104% (inactive)
C/C(=C(/c1ccc(O)cc1)c1ccc(OCCN(C)C)cc1)c1ccccc1	89.1% (inactive)
CCOC(=O)c1c2c(n3ccc(NC(=O)CCN4CCOCC4)cc13)C(=O)c1ncccc1C2=O	31.3% (inactive)
Cc1cc(=O)oc2cc(Oc3nc(-c4cccs4)cn4c(-c5cccs5)cnc34)ccc12	79.2% (inactive)
CC(C)[C@@H]1CC[C@]2(C(=O)NCCCCN=C(N)N)CC[C@]3(C)[C@H](CC[C@@H]4[C@@]5(C)CCC(=O)C(C)(C)[C@@H]5CC[C@]43C)[C@@H]12	25.6% (inactive)
Oc1cc(O)c2c(=S)cc(-c3ccc(Cl)cc3)oc2c1	26.1% (inactive)
COc1ccc(-c2cn3c(-c4ccc(OC)cc4)cnc3c(Oc3ccc4c(C)cc(=O)oc4c3)n2)cc1	70.6% (inactive)
CN1CCN(Cc2ccc(NC(=O)c3[nH]ncc3Nc3ccnc4ccsc34)cc2)CC1	24.2% (inactive)
Nc1nc2ccc(-c3nc4ccc5[nH]ncc5c4c4c3CCC4)cc2s1	21.4% (inactive)
Oc1ccc2c(=S)cc(-c3ccc(Br)cc3)oc2c1O	19% (inactive)
Clc1cccc(Nc2nc(Nc3cnc4ccccc4c3)c3[nH]cnc3n2)c1	62.3% (inactive)
COc1ccc(-c2cc(NC(=O)Nc3ccc(O)cc3)no2)cc1	68.2% (inactive)
CC(=O)CC(C)(C)c1ccc(Cl)cc1	96% (inactive)
O=C1C2CC=CCC2C(=O)N1CNc1ccc(Cl)cc1 (stereo unspecified)	74.6% (inactive)
CN1CCN(Cc2ccc(NC(=O)c3[nH]ncc3Nc3ncnc4c3CCC4)cc2)CC1	19.2% (inactive)
